# Source: PubChem
# Sampled rows, rich in hits. Any-hit rate of the full collection: about 12%.
# BAZ2B inh = inhibitors of human BAZ2B bromodomain. Q9UIF8. AlphaScreen BAZ2B-H3K14Ac peptide displacement. Potency, µM (doses to about 114 µM), for inactives: at the top dose activity change, negative = inhibition, actives largely listed as inhibitors. 360,000 tested, 4.4% active. AID 504333; further: potency means the concentration at half of the fitted maximal effect; on the % scale 0 is the no-effect control and ±100 the full control effect; nearly all actives have a fitted effect of over 60% in size
#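 Inhibition is scored as reduced AlphaScreen emission. The BAZ2B/b-H3(5-23)K14Ac complex (50 nM each) in PBS pH 7.4, 0.01% Tween-20 meets compound (up to 110 uM) for 30 min at RT before bead addition.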
# JMJD2A Tudor inh = inhibitors of human JMJD2A Tudor domain; AID 504339; Potency, µM (doses to about 114 µM), for the others: at the top dose activity change, negative = inhibition, most hits filed as inhibitors; AlphaScreen JMJD2A-Tudor / H3K4me3 peptide binding; 390,000 tested, 4.4% active; further: potency means the concentration at half of the fitted maximal effect; on the % scale 0 is the no-effect control and ±100 the full control effect; nearly all actives have a fitted effect of over 50% in size
# G9a inh = G9a (human) methyltransferase inhibition; Q96KQ7; G9a H3K9 monomethylation, AlphaScreen, 2 h; Potency, µM (series often up to 102 µM), for inactives: at the top dose activity, negative = inhibition, usual class: inhibitors; 350,000 tested, 8.8% active; further: potency means the concentration at half of the fitted maximal effect; on the % scale 0 is the no-effect control and ±100 the full control effect; nearly all actives have a fitted effect of over 75% in size
# Target sequence (Q96KQ7 913-1193 limits assumed): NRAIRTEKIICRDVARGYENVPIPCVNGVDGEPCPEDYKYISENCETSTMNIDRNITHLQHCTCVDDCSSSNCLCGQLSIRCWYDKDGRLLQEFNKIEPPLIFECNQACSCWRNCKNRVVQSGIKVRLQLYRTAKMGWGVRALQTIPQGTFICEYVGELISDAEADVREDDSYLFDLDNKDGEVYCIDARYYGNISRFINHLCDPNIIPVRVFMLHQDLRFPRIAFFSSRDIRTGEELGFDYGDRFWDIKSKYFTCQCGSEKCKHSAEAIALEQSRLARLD
#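 Step 1: enzyme (final 20 nM) with compound, 15 min RT. Step 2: substrate peptide 500 nM and SAM 20 uM, 2 h RT. Step 3: anti-H3K9me1 antibody and AlphaScreen beads, 10 min, then plate read.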
# PLK1 PBD block = blocks phosphopeptide binding to human PLK1 polo-box domain; 360,000 tested, 2.8% active; AID 720504; Potency, µM, inactives show max response, negative = inhibition, hits mostly inhibitors; Plk1 PBD binding of FITC phosphopeptide, fluorescence polarization; P53350; further: potency means the concentration at half of the fitted maximal effect; series mostly up to about 57 µM; on the % scale 0 is the no-effect control and ±100 the full control effect; nearly all actives have a fitted effect of over 65% in size
# PI5P4K alpha inh = blocks human PI5P4K alpha kinase activity; P48426; PI5P4Kalpha enzyme, ADP-Glo luminescence, 60 min; stronger effect = lower value; max response, %; 330,000 tested, 1.2% active; AID 652105; active means max response of -50% or lower; inconclusive means between -30% and -50%; inactive means -30% or higher; further: value at the top dose of about 77 µM; on the % scale 0 is the no-effect control and ±100 the full control effect
#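 Reactions run in 0.038 M HEPES pH 7.4, 0.28 mM EGTA, 0.1% CHAPS and 5% DMSO, with PI5P4Kalpha, substrate, compound and 5 microM ATP final, one hour at room temperature. Readout is ADP-Glo luminescence.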
# HP1b binding inh = inhibitors of HP1-beta chromodomain binding to methylated histone tails. P83916. AlphaScreen HP1-beta / biotin-H3K9me3 peptide binding. Potency, µM (top dose mostly 114 µM), for the others: top-dose activity change, negative = inhibition, usual class: inhibitors. 390,000 tested, 0.56% active. AID 540317; further: potency means the concentration at half of the fitted maximal effect; nearly all actives have a fitted effect of over 70% in size
# Target sequence (P83916 whole entry, looked up): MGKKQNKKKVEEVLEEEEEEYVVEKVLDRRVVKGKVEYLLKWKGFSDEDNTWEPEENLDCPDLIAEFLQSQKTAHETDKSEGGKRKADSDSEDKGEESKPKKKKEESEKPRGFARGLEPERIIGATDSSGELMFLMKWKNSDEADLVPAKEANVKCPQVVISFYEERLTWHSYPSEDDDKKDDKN
#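 HP1-beta protein (50 nM final) preincubated 30 min at room temperature with biotinylated H3(1-18)K9me3 peptide (50 nM) in PBS pH 7.4, 0.01% Tween-20, then compound added for 30 min. AlphaScreen streptavidin donor/nickel chelate acceptor beads (10 ug/mL final), 30 min dark, luminescence read.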
# An asterisk follows results filed as active; ? = inconclusive; . = no result given; [ ] = dose if it differs, or a comment. Unless noted, the call rests on the fitted dose curve; in most records, active means well fitted curve in the direction sought with a large enough effect; inconclusive means small, poorly fitted or top-dose-only effect, or another doubt; inactive means no such curve, though single readings can be large; an effect the other way counts as inactive or inconclusive.
SMILES,BAZ2B inh,JMJD2A Tudor inh,G9a inh,PLK1 PBD block,PI5P4K alpha inh,HP1b binding inh
CC1=NN(c2ccc(Br)cc2)C(=O)/C1=C/c1ccc(-c2ccccc2C(=O)O)o1,35µM*,32µM*,35µM*,12µM*,3,?
O=S(=O)(Nc1ccc(-n2cnnn2)cc1)c1cccc(F)c1,-3%,-4%,-8%,-1%,-6,52%
CC(C)(CNc1ccc(S(=O)(=O)C(F)(F)F)cc1[N+](=O)[O-])N1CCOCC1,-15%,?,39%,-5%,2,-5%
O=C(CCCN1C(=O)/C(=C/c2ccccc2)SC1=S)NCCCn1ccnc1,45µM*,?,-23%,-9%,3,-9%
CCOc1c(Br)cc(C2CC(=O)Nc3cc4c(cc32)OCO4)cc1OC (stereo unspecified),-36%,?,?,.,.,10%
CN(CC(=O)Nc1ccc(Cl)c(C(F)(F)F)c1)C(=O)CNC(=O)C1CCCCC1,4%,-5%,-16%[2.33 µM],-15%,9,18%
CC(C)Cc1nnc(NC(=O)CSc2ccccn2)s1,-30%,-3%,45µM*,?,2,39%
Cc1nc2c(c(=O)n1Cc1ccccc1Cl)c1nc3ccccc3nc1n2Cc1ccco1,-4%,.,?,.,.,.
CCCN1CCc2nc(N3CCN(c4ncccn4)CC3)ncc2C1,50µM*,89µM*,32µM*,.,.,26%
C=CCN1C(=O)CN=C1Nc1cccc(C)c1,?,-36%,35µM*,-14%,-6,51%
Cc1ccc2cc(CN(Cc3ccc4c(c3)OCO4)Cc3nnnn3Cc3ccco3)c(=O)[nH]c2c1C,-9%,-32%,11µM*,-12%,12,17%
Cc1ccc(NC(=O)CN2C(=O)COc3ccc(S(=O)(=O)N4CCCCC4)cc32)cc1N(C)C,-39%,-25%,-39%[59 µM],.,.,14%
COc1ccc(Cl)cc1NC(=S)NCCc1ccc(F)cc1,-27%,-4%,2%,-13%,2,43%
CCn1nc(C)cc1C(=O)N1CCCC(C(=O)c2ccc(OC)cc2C)C1 (stereo unspecified),-10%,12%,2%,-1%,-3,25%
O=C(COC(=O)c1ccc(O)cc1O)Nc1ccc2ccccc2c1,8%,-22%,17%[12.7 µM],-3%,8,20%
CCn1c(C)cc(C)c(C#N)c1=O,-3%,-1%,23%,-19%,-1,21%
CCC1CN(C(=O)N2CCC(C(=O)Nc3ccccc3OC)CC2)c2ccccc2O1 (stereo unspecified),-28%,?,18%,27µM*,-22,-2%
COC(=O)N/N=C/c1cc(OC)c(O)c([N+](=O)[O-])c1,-34%,-22%,?,1%,-22,-14%
COc1ccccc1NC(=O)CCn1cnc2ccccc2c1=O,?,5µM*,9%[12.7 µM],.,.,?
COC(=O)CN(c1ccc(OC)cc1OC)S(=O)(=O)c1ccccc1[N+](=O)[O-],-17%,-18%,11µM*,-11%,0,9%
CNC(=S)N/N=C(\C)c1ccc2c(c1)OCO2,?,-33%,?,-10%,-65*,10%
Cc1ccc(S(=O)(=O)N/N=C/c2ccc3nccnc3c2)cc1,-17%,-18%[11.4 µM],3.2µM*,?,-1,51%
NN/C(=C\[N+](=O)[O-])Nc1ccccc1,56µM*,-31%,20µM*,0%,-4,14%
Cc1ccc(-n2nc(C)c3c(C)c(CCC(=O)NCC4CCCO4)c(=O)n(C)c32)cc1 (stereo unspecified),-11%,-1%,.,-2%,-8,15%[57 µM]
C=CCN1CCc2c(cc(O)c(O)c2Br)[C@@H](c2ccccc2)C1,.,?,8.9µM*,-5%,-8,7%
COc1ccc2c(c1)c1nnc(SC(C)C)nc1n2C,.,-26%,.,.,.,25%
